Test results from the supplement of paper PMC6555819.

Columns and labels:
Test in all cases: PBM binding z-score (relative to random genomic background probes); higher = stronger binding; sequences stand for … in GC…GCGATTGACAGCGTAGAATGAAGG
[1] = system: FXR:RXRa (NR concentration 270 nM, RXRa partner concentration 90 nM)
How it was run: (§1)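 The probes on custom Agilent 4×180K protein-binding microarrays were double-stranded, with 34-nt variable regions bearing direct-repeat seeds, single-nucleotide variants, half-site ablations and random human genomic background sequences. Incubation lasted 1 h with ligand-free nuclear receptor dimers in PBS pH 7.4, 2% milk, 0.02% Triton X-100, 1 mM DTT, 0.2 mg/mL BSA and 0.4 mg/ml salmon testes DNA. Antibodies against each partner (one per run) detected bound dimers, and fluorescence scans were regression-normalized. Binding z-scores take the random background probes as reference.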

[2] = system: LXRa:RXRa (NR concentration 270 nM, RXRa partner concentration 90 nM)
How it was run: as §1

[3] = system: LXRa homodimer (NR concentration 270 nM)
How it was run: as §1

[4] = system: LXRb:RXRa (NR concentration 270 nM, RXRa partner concentration 90 nM)
How it was run: as §1

[5] = system: LXRb homodimer (NR concentration 270 nM)
How it was run: as §1

[6] = system: PPARa:RXRa (NR concentration 270 nM, RXRa partner concentration 90 nM)
How it was run: as §1

[7] = system: PPARg:RXRa (NR concentration 180 nM, RXRa partner concentration 90 nM)
How it was run: as §1

[8] = system: PPARg:RXRa 270nM:90nM, anti-RXR (NR concentration 270 nM, RXRa partner concentration 90 nM)
How it was run: as §1

[9] = system: PPARg:RXRa 30nM:10nM, anti-RXR (NR concentration 30 nM, RXRa partner concentration 10 nM)
How it was run: as §1

[10] = system: PPARg:RXRa 90nM:30nM, anti-RXR (NR concentration 90 nM, RXRa partner concentration 30 nM)
How it was run: as §1

Row | Sequence | PBM binding z-score [1] | PBM binding z-score [2] | PBM binding z-score [3] | PBM binding z-score [4] | PBM binding z-score [5] | PBM binding z-score [6] | PBM binding z-score [7] | PBM binding z-score [8] | PBM binding z-score [9] | PBM binding z-score [10]
1 | TCTTGTAGATCTATAGAGGTTAAGAAAGTGCGCT | 0.449 | 3.17 | 0.171 | 1.78 | -0.194 | 1.81 | 0.274 | 1.62 | 2.58 | 2.23
2 | CCTACTGGGCCAAAGGTCATTGAGTCCAATGCTC | 4.97 | 5.37 | 3.87 | 4.99 | 0.584 | 6.7 | 11.6 | 9.86 | 10.1 | 10.7
3 | ACAGACAGGTGATGAAGGTAACTCCGGCTATCAT | 0.229 | 0.181 | -0.0879 | -0.149 | -0.444 | 0.23 | 0.658 | -0.261 | -0.0835 | -0.0688
4 | TAGCCTAGGTCAGATCGGGCCAGTACACGCTATA | 2.56 | 1.36 | -0.186 | 0.718 | -0.385 | 1.82 | 0.74 | 0.997 | -0.169 | -0.0312
5 | ATCTCTAGGTAAAGATAGTACAGTGAATGCAAAT | 0.368 | 1.08 | 0.357 | 0.211 | 0.424 | 0.263 | 1.13 | 0.762 | 0.819 | 0.761
6 | TGTAGTTGGTCAAAGGTCACACACTCGAAATGCG | 5.82 | 5.9 | 3.8 | 5.42 | 1.98 | 6.69 | 11 | 9.78 | 10.1 | 11.7
7 | ACTAGTTGGTCAACTGAGGTCACACACAATTCGG | 4.03 | 4.75 | 3.24 | 3.99 | 0.711 | 4.31 | 3.06 | 3.01 | 0.826 | 2.8
8 | CCGACTGGGGCATAAGGGTACCATAAGCCAGCCC | -0.549 | -0.376 | -0.527 | -0.624 | -1.67 | 0.305 | 1.3 | 1.35 | -0.296 | 1.18
9 | AATACAGGGTCACTAGGCCAGAGTAGGTACGAAT | 6.37 | 5.07 | 0.678 | 3.95 | 0.879 | 6.03 | 8.23 | 6.72 | 3.56 | 5.66
10 | TGTCAAAGTTCAAGGGTAACGTAAGTATCCACAC | 6.24 | 6.1 | 3.43 | 3.73 | 0.957 | 5.25 | 8.36 | 7.5 | 5.26 | 7.05
11 | ATATGTAAGTTAGCTGGGGTCATTCAGACTAGGC | 4.05 | 3.87 | 1.64 | 4.47 | 0.895 | 4.17 | 1.49 | 2.48 | 0.721 | 1.49
12 | TTACCAAGGTGAAAGGTCGTAGATGCACGCCTTG | 3.65 | 3.02 | -0.241 | 2.66 | -0.86 | 5.51 | 8.66 | 8.09 | 7.58 | 8.56
13 | CCTTACGAGTCACGAGGTTATAGCACGACGAGCG | 0.991 | 1.29 | 0.451 | 1.22 | 0.355 | 1.84 | 1.22 | 0.515 | -0.27 | 0.183
14 | CCTACTGGGCCACGAAAGGTTATTGATTCAGTGA | 0.471 | 1.28 | 0.5 | 1.1 | -0.501 | 2.58 | 2.37 | 2.81 | 0.563 | 1.69
15 | TGTCAAAGTTGAAAGGTAACGTAAGTATCCACAC | 1.27 | 1.12 | -0.229 | 1.38 | -0.452 | 3.49 | 5.4 | 5.19 | 2.72 | 4.73
16 | GATACAGTGTCAAGGCCAGAGTACGCGTATTGAT | -0.101 | -0.189 | -0.775 | -0.147 | -0.421 | 0.43 | 0.593 | 0.129 | -0.172 | -0.0433
17 | TCTCAGAGGACACGAAAGGTCAGAGCTCGACATC | 3.13 | 4.15 | 3.56 | 3.12 | 0.409 | 3.52 | 1.66 | 3.01 | 3.08 | 2.85
18 | CTTGCTAGGTCATGGTCAGCTAATCTACAGTATG | 3.63 | 2.86 | 0.466 | 1.66 | -0.00744 | 3.61 | 3.05 | 3.54 | 1.34 | 2.35
19 | TCATATAGGTAAACAGGTGAAAATCCGTAAGTTA | 1.24 | 1.11 | 0.438 | 1.28 | 0.151 | 2.23 | 2.95 | 3.15 | 4.38 | 3.6
20 | ACTATTAGGTGAGACGAGGGCAACCGATAGGTTG | 1.3 | 0.503 | 0.00247 | 0.202 | -0.293 | 1.5 | 1.44 | 1.19 | 0.65 | 0.864

Row | Sequence | PBM binding z-score [1] | PBM binding z-score [2] | PBM binding z-score [3] | PBM binding z-score [4] | PBM binding z-score [5] | PBM binding z-score [6] | PBM binding z-score [7] | PBM binding z-score [8] | PBM binding z-score [9] | PBM binding z-score [10]
21 | CCTCGGAGGACAACAGGAGGTCAGAGCTGCCAGA | 1.12 | 2.26 | 1.95 | 1.36 | -0.474 | 1.99 | 0.527 | 0.477 | -0.553 | 0.529
22 | AGTCAAAGTTCACTAGCTAACGTAAGATTCAGCT | 4.87 | 4.82 | 2.93 | 3.04 | 1.11 | 3.91 | 5.29 | 5.49 | 2.82 | 4.54
23 | AGTCACAGTTCAGGACGAGGTAACGTAAAGCACG | 1.01 | 0.828 | 0.0856 | 0.666 | -0.159 | 1.35 | 1.15 | 0.998 | 0.403 | 0.623
24 | CCTTACGGGTCACTGACAGGTTATTGCATTTGGA | 5.44 | 4.13 | 0.625 | 3.78 | 0.134 | 5.14 | 4.45 | 4.46 | 1.42 | 2.91
25 | CCTCGCAGGACAACAGGAGGTCAGAGCTGCCAGA | 0.787 | 1.63 | 1.92 | 1.05 | -0.469 | 1.73 | 0.326 | -0.0198 | -0.833 | -0.445
26 | CCTCGGAGGACAATAGGAGGTCAGAGCTGCCAGA | 0.746 | 2.4 | 3.23 | 1.38 | -0.2 | 1.87 | 0.443 | 0.389 | -0.612 | -0.255
27 | GCTAGTTGGTCAGTATAAGGTCACACACCGGTCG | 3.04 | 2.87 | 3.48 | 2.64 | 0.601 | 3.23 | 1.38 | 2.09 | 0.612 | 1.37
28 | CCTACTGGGCCATCAGGACATTGATATCAACGTT | 0.247 | -0.3 | 0.171 | -0.621 | -0.424 | 0.703 | 1.19 | 1.26 | 0.361 | 0.825
29 | ATATGTAGGTTATCGGGTCATTGAGTTTGCGCAT | 3.15 | 3.21 | 1.69 | 2.94 | 1.33 | 4.75 | 7.4 | 6.33 | 3.44 | 5.94
30 | TTACCAAGGTGAGCTGAGGTCGTTTATCCAACTC | 2.17 | 1.37 | -0.142 | 0.978 | -0.227 | 1.61 | -0.0022 | 0.829 | -0.0958 | 0.644
31 | ACTAGCAGGCCAAGTTTGGGTCACCCAAACAAAG | 0.488 | 0.347 | -0.356 | 0.836 | -0.589 | 1.98 | 0.125 | 0.213 | -0.577 | -0.0867
32 | CCGACTGGGGCATACGGTTACCATAAGCCAGCCC | -0.196 | -0.252 | -0.334 | -0.388 | -1.21 | 0.556 | 1.47 | 1.77 | 0.00419 | 1.13
33 | CCTGACGGGTCACGAGGTTATAGCACGACGAGCG | 5.64 | 4.17 | 0.355 | 3.29 | -0.286 | 5.34 | 5.73 | 5.6 | 1.87 | 3.91
34 | AGAACGAGGGCAATGAGTTGTTAGCACGGGTGGC | 0.161 | 0.00811 | -0.446 | -0.26 | -1.01 | 1.23 | 1.18 | 0.817 | 0.096 | 0.514
35 | ACAAGTTGGTCAGCTGAGGTCACACACAATTCGG | 3.12 | 3.24 | 2.34 | 3.77 | 0.506 | 3.78 | 2.28 | 2.38 | 0.435 | 1.74
36 | ATATGTAGGTTAAGGGTCATTTAGGTTGGTTCGC | 5.62 | 4.94 | 3.45 | 4.87 | 1.82 | 6.75 | 11.6 | 9.62 | 10.6 | 11
37 | CCTATGAGTTGACCATAAGGGCAACCGAAGCTCG | 0.925 | 0.669 | -0.0503 | 0.247 | 0.184 | 0.685 | 0.512 | 0.342 | -0.144 | -0.218
38 | ACTAGTTGGTCAGCTGAGGACACACACAATTCGG | 1.67 | -0.161 | -0.165 | 0.0976 | 0.0569 | 0.0805 | 0.997 | -0.202 | -0.228 | -0.243
39 | GGAACGAGGGCATTCGAGGTGATAGCATGGCGAT | 1.32 | 3.38 | -0.432 | 0.556 | -0.578 | 2 | 1.28 | 0.75 | 0.0745 | 0.494
40 | GCAGACAGGTGAAACGCAGGTTACTCAGGGTGGC | -0.0153 | 0.86 | -0.533 | 0.216 | -0.875 | 1.06 | 0.535 | 0.0459 | -0.6 | -0.266
